Activity calls are given as the source filed them.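 Rule for the calls, unless noted: active = NADPH fluorescence slope more negative than the mean of all samples by about 3 SD, 99.7% confidence; inactive = the rest.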
Legend:
[1] = inhibitors of TNFa-induced NFkB p65 translocation, primary screen, imaging, HUVEC, MLSMR starter and 10KST1 sets (AID 438;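 active = inhibition above 20% together with a positive visual image hit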;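 note: compound added about 3h40 before a 20 min TNFalpha stimulation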;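 for inhibition: signal is the nuclear over cytoplasmic p65 intensity ratio per well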); details: HUVEC TNFa-induced p65 nuclear translocation; cell count: measured here: nuclei count (cytotoxicity indicator), at 2.08 µM; inhibition: at 2 µM, stronger effect = higher value, 0% TNFa-plus-vehicle, 100% no-TNFa wells
[2] = inhibitors of mutant huntingtin aggregation, primary screen, imaging, exon1htt(103Q)mCFP cells, high-content imaging (AID 483;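 active = visual image review flags a hit and inhibition of aggregation exceeds 20%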;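 note: compound exposure lasted 3 days before fixation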;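 for nuclei count: percent of the per-plate median nuclei count of sample wells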); details: exon1htt(103Q)mCFP cell line, aggregate imaging, at 2 µM; inhibition of aggregation: stronger effect = higher value; nuclei count: measured here: cell count, toxicity
[3] = inhibitors of E-selectin induction by TNFa, primary screen, imaging, HUVEC, immunofluorescence, MLSMR starter and 10KST1 sets (AID 487;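 active = visually confirmed hit in the image check and inhibition above 20%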;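 for inhibition: signal is fraction of cell area covered by stained E-selectin grains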;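 for nuclei count: 100% = median nuclei count of all wells on the same plate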); details: HUVEC TNFalpha-induced E-selectin immunofluorescence imaging, at 2 µM; inhibition: stronger effect = higher value; nuclei count: measured here: cell number, toxicity
[4] = molecular target: Voltage-gated potassium channel subunit beta-2 (Rattus norvegicus) (UniProt P62483); assay: KvBeta enzyme negative modulators, primary screen, biochemical, NADPH fluorescence (AID 622;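 active = fluorescence slope higher than the sample average by over 3 SD, cut at about -0.22 in these data, passing the limit was not always enough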;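 note: slope of raw intensity against log time taken from 70 to 1610 s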); details: recombinant KvBeta, 4-cyanobenzaldehyde reduction, at 10 µM, stronger effect = higher value
[5] = molecular target: Voltage-gated potassium channel subunit beta-2 (Rattus norvegicus) (UniProt P62483); assay: KvBeta positive modulators, primary screen, biochemical, NADPH fluorescence (AID 623); details: Recombinant KvBeta, NADPH fluorescence decrease slope, 10 min; at 10 µM; stronger effect = lower value;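 note: fluorescence intensity change per second fitted from 20 to 320 s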
[6] = molecular target: Alpha-2C adrenergic receptor (Homo sapiens) (UniProt P18825); assay: modulators of alpha2C/GIRK thallium flux, primary screen, cell-based, HEK293 alpha2C/GIRK1/2 (AID 624;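 active = fluorescence slope after compound addition differing from the mean of all screened samples at 99.7% confidence, in either direction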;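 note: slope of fluorescence ratio to pre-addition baseline per second over 15 to 24 s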); details: thallium flux BTC fluorescence, at 10 µM, actives lie on both sides
[7] = inhibitors of Sendai virus-induced IRF3 signaling, primary screen, TLR/RLR signaling modifier project, cell-based, Sendai virus stimulus, luciferase, 10K MLSCN set (AID 602276;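 active = inhibition at or above 50% at 10 µM; inactive = inhibition below 50%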;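 note: firefly luciferase from ISG56 promoter only with Renilla not read in this screen; 0% = Sendai virus plus DMSO and 100% = medium plus DMSO without virus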); details: HEK293 RL24 IRF3 luciferase reporter, at 10 µM, stronger effect = higher value
[8] = inhibitors of poly I:C-induced TLR3 signaling, primary screen, cell-based, poly I:C stimulus, luciferase, 10K MLSCN set (AID 602277;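 active = inhibition of the reporter signal at or above 50%; inactive = inhibition below 50%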); details: HEK293-TLR3 RL24 IRF3 luciferase reporter, at 10 µM, stronger effect = higher value

Alpha-2C adrenergic receptor (Homo sapiens), sequence (P18825 whole entry, looked up): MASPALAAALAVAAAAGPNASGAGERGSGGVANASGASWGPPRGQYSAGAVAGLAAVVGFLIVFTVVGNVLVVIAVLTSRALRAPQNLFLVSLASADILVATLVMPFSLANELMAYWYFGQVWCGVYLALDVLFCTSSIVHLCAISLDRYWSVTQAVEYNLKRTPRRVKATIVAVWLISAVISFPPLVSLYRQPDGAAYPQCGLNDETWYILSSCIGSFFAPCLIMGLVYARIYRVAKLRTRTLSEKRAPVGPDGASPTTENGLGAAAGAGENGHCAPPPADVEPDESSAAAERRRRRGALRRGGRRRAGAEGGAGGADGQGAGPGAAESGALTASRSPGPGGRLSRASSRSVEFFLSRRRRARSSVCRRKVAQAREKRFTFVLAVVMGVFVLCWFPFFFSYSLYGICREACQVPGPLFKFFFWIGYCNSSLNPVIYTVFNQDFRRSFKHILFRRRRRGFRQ
Voltage-gated potassium channel subunit beta-2 (Rattus norvegicus), sequence (P62483 whole entry, looked up): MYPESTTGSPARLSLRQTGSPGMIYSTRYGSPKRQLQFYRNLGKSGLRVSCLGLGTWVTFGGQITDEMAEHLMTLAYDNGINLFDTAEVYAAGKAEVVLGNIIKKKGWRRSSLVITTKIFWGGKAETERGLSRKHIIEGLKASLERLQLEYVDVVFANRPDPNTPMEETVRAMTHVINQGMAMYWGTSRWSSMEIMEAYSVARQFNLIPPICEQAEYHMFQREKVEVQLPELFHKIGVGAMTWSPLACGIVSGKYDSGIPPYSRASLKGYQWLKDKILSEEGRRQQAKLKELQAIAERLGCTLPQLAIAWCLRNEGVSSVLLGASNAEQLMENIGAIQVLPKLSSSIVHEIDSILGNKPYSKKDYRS

With O=S(=O)(c1ccc2ccccc2c1)N1CCCCC1 the cell count [1] was 424, the inhibition [1] was 2.6% (inactive) and the inhibition of aggregation [2] was 7% (inactive). The nuclei count [2] was 104%, the inhibition [3] was 20.8% (inactive) and the nuclei count [3] was 104%. For the same molecule, the fluorescence slope [4] was -0.413 (inactive), the NADPH fluorescence slope [5] was -2.4e-06 (inactive) and the slope [6] was 0.00701 (inactive). The inhibition [7] was 13.9% (inactive) and the inhibition [8] was 33.1% (inactive).
With CCOC(=O)CSc1nc2cccnc2n1-c1ccc(F)cc1 the cell count [1] was 328, the inhibition [1] was -0.2% (inactive) and the inhibition of aggregation [2] was -28% (inactive). For the same molecule, the nuclei count [2] was 110%, the inhibition [3] was -26.8% (inactive) and the nuclei count [3] was 111%. The fluorescence slope [4] was -0.444 (inactive), the NADPH fluorescence slope [5] was -1.6e-05 (inactive) and the slope [6] was 0.0064 (inactive). For the same molecule, the inhibition [7] was -4.88% (inactive) and the inhibition [8] was 2.83% (inactive).
For COc1ccc(N(C)C(=O)CCS(=O)(=O)c2cccc3nonc23)c(OC)c1, the cell count [1] was 557, the inhibition [1] was -1.4% (inactive) and the inhibition of aggregation [2] was -17.3% (inactive). The nuclei count [2] was 121%, the inhibition [3] was -18.3% (inactive) and the nuclei count [3] was 125%. The fluorescence slope [4] was -0.488 (inactive), the NADPH fluorescence slope [5] was -0.000205 (inactive) and the slope [6] was 0.00467 (inactive). The inhibition [7] was 4.07% (inactive) and the inhibition [8] was 16.9% (inactive).
In the case of CC(C)c1ccc(S(=O)(=O)N2CCN(CCC(=O)Nc3ccc(N(C)C)cc3)CC2)cc1, the cell count [1] is reported as 412, the inhibition [1] is reported as -1.6% (inactive) and the inhibition of aggregation [2] is reported as 20% (inactive). For the same molecule, the nuclei count [2] was 91.6%, the inhibition [3] was -15.3% (inactive) and the nuclei count [3] was 89.3%. The fluorescence slope [4] was -0.397 (inactive), the NADPH fluorescence slope [5] was -2.3e-05 (inactive) and the slope [6] was 0.00369 (inactive). For the same molecule, the inhibition [7] was 9.08% (inactive) and the inhibition [8] was 20% (inactive).
In the case of COc1ccc(C(=O)Nc2ccc(S(=O)(=O)Nc3onc(C)c3C)cc2)cc1, the cell count [1] is reported as 501, the inhibition [1] is reported as 3.7% (inactive) and the inhibition of aggregation [2] is reported as -4.3% (inactive). For the same molecule, the nuclei count [2] was 110%, the inhibition [3] was 16.1% (inactive) and the nuclei count [3] was 111%. The fluorescence slope [4] was -0.354 (inactive), the NADPH fluorescence slope [5] was -5.4e-05 (inactive) and the slope [6] was 0.00607 (inactive). For the same molecule, the inhibition [7] was 4.94% (inactive) and the inhibition [8] was 2% (inactive).
With COc1ccc2oc(=O)c(C(=O)N3CCN(c4ccccc4F)CC3)cc2c1 the cell count [1] was 365, the inhibition [1] was -0.4% (inactive) and the inhibition of aggregation [2] was -3.7% (inactive). The nuclei count [2] was 95.9%, the inhibition [3] was -15.2% (inactive) and the nuclei count [3] was 109%. For the same molecule, the fluorescence slope [4] was -0.335 (inactive), the NADPH fluorescence slope [5] was 2.4e-05 (inactive) and the slope [6] was 0.00535 (inactive). The inhibition [7] was 16.3% (inactive) and the inhibition [8] was 21.2% (inactive).
In the case of COc1cccc2cc(C(=O)OC3CCN(C)CC3)c(=O)oc12, the cell count [1] is reported as 532, the inhibition [1] is reported as -6.1% (inactive) and the inhibition of aggregation [2] is reported as 38.8% (inactive). For the same molecule, the nuclei count [2] was 77.9%, the inhibition [3] was -56% (inactive) and the nuclei count [3] was 110%. For the same molecule, the fluorescence slope [4] was -0.605 (inactive), the NADPH fluorescence slope [5] was -2.6e-06 (inactive) and the slope [6] was 0.00643 (inactive). For the same molecule, the inhibition [7] was 6.92% (inactive) and the inhibition [8] was 31.8% (inactive).
For COc1ccc(-n2c(SCC(=O)N3CCCCC3C)nnc2-c2cccnc2)cc1 (stereo not drawn), the cell count [1] was 584, the inhibition [1] was -12.2% (inactive) and the inhibition of aggregation [2] was 24.3% (inactive). The nuclei count [2] was 93.6%, the inhibition [3] was -23.2% (inactive) and the nuclei count [3] was 103%. For the same molecule, the fluorescence slope [4] was -0.337 (inactive), the NADPH fluorescence slope [5] was -5.2e-05 (inactive) and the slope [6] was 0.00523 (inactive). For the same molecule, the inhibition [7] was 6.12% (inactive) and the inhibition [8] was 9.8% (inactive).
With CCOC(=O)c1cnn(-c2cc(C)nc3c(-c4ccccc4)c(C)nn23)c1N the cell count [1] was 645, the inhibition [1] was -7.8% (inactive) and the inhibition of aggregation [2] was 7.9% (inactive). For the same molecule, the nuclei count [2] was 124%, the inhibition [3] was -27.2% (inactive) and the nuclei count [3] was 120%. The fluorescence slope [4] was -0.625 (inactive), the NADPH fluorescence slope [5] was -3.2e-05 (inactive) and the slope [6] was 0.00566 (inactive). For the same molecule, the inhibition [7] was 14.6% (inactive) and the inhibition [8] was 17.2% (inactive).
In the case of CCC1CCc2c(sc3ncnc(N4CCOCC4)c23)C1 (stereo not drawn), the cell count [1] is reported as 588, the inhibition [1] is reported as -4.4% (inactive) and the inhibition of aggregation [2] is reported as -3.1% (inactive). The nuclei count [2] was 25.7%, the inhibition [3] was -4% (inactive) and the nuclei count [3] was 114%. The fluorescence slope [4] was -0.469 (inactive), the NADPH fluorescence slope [5] was -4.6e-05 (inactive) and the slope [6] was 0.00589 (inactive). The inhibition [7] was -6.27% (inactive) and the inhibition [8] was 13.8% (inactive).
For CCc1ccccc1-n1c(SCC(=O)N2CCCC2)nnc1-c1ccccn1, the cell count [1] was 484, the inhibition [1] was 2.5% (inactive) and the inhibition of aggregation [2] was -5.8% (inactive). For the same molecule, the nuclei count [2] was 116%, the inhibition [3] was -11.2% (inactive) and the nuclei count [3] was 104%. For the same molecule, the fluorescence slope [4] was -0.524 (inactive), the NADPH fluorescence slope [5] was 5e-05 (inactive) and the slope [6] was 0.00548 (inactive). For the same molecule, the inhibition [7] was -2.19% (inactive) and the inhibition [8] was 4.38% (inactive).
For CCCCOC(=O)CNc1nnc(SCC(=O)OCC)[nH]c1=O, the cell count [1] was 659, the inhibition [1] was -10.5% (inactive) and the inhibition of aggregation [2] was 9.9% (inactive). The nuclei count [2] was 94.8%, the inhibition [3] was -32.4% (inactive) and the nuclei count [3] was 110%. For the same molecule, the fluorescence slope [4] was -0.572 (inactive), the NADPH fluorescence slope [5] was -7.9e-06 (inactive) and the slope [6] was 0.00508 (inactive). The inhibition [7] was 2.96% (inactive) and the inhibition [8] was -3.08% (inactive).
With CCOC(=O)N1CCC(NC(=O)CCN2C(=O)COc3ccccc32)CC1 the cell count [1] was 322, the inhibition [1] was -2.6% (inactive) and the inhibition of aggregation [2] was 11.5% (inactive). The nuclei count [2] was 106%, the inhibition [3] was -22.4% (inactive) and the nuclei count [3] was 127%. The fluorescence slope [4] was -0.27 (inactive), the NADPH fluorescence slope [5] was 1.7e-05 (inactive) and the slope [6] was 0.00554 (inactive). The inhibition [7] was 17% (inactive) and the inhibition [8] was 17.2% (inactive).

— PubChem BioAssay
